# HIF act = HIF pathway transcriptional activation. activation, % at 7.5 µM (by protocol). AID 1910. U2OS HRE-luciferase reporter, luminescence; normalized: DMSO 0%, desferrioxamine 100%. hit rate 0.32% among 300,000;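 active means mean activation of at least 10% of the iron chelator positive control signal, with at least half of replicates also reaching 10%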
# ALR inh = inhibitors of human sulfhydryl oxidase ALR; P55789; purified ALR, DTT oxidation, H2O2 HRP-luminol luminescence; inhibition, % (concentration not given with the values); hit rate 3.8% among 290,000; AID 485317;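 active means mean replicate inhibition above about 79%, with every replicate also reaching it, limit read from the data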
# Target sequence (P55789 whole entry, looked up): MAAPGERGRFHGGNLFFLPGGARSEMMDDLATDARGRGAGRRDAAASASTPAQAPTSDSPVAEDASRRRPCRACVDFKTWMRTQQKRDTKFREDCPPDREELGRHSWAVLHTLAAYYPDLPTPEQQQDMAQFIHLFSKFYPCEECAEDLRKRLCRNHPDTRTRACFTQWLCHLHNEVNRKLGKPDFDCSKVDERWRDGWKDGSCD
# SUMO Mot1 rescue = blocks SUMOylation pathway, rescuing yeast Mot1-301 growth. S. cerevisiae Mot1-301 growth rescue, ATP luminescence, 38.5C; percent above DMSO median, 100 means doubled. growth rescue, % at 18.8 µM. hit rate 1% among 320,000;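 active means every valid replicate shows activation above 250% relative to neutral control wells; inactive means the rest, any valid replicate at or below 250%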
# AI-2 QS mod = Vibrio harveyi AI-2 quorum sensing modulation; Vibrio harveyi JMH597 AI-2 luminescence/OD600 ratio, 9 h; stronger effect = lower value; strain lacks LuxN and CqsS sensors; 0 = neutral-control median; activity change, % at 7.5 µM; hit rate 0.4% among 300,000; in the data active means activity change below about -75%, passing the limit was not always enough;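 further: luminescence divided by OD600 gain over 9 h not by final OD600 alone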
# Numbers stand for hits; – = inactive; · = not tested or not shown. The list is not random: actives were taken first. Their share in the collection is about 4.8%.
SMILES,HIF act,ALR inh,SUMO Mot1 rescue,AI-2 QS mod
C=CCC[C@H](Cc1ccc(F)cc1)C(=O)OC[C@@H](Cc1c[nH]c2ccccc12)NC(=O)[C@@H](CC=C)CC(=O)NCCO,·,–,–,·
c1ccc2c(c1)CCN(c1nc3ccccc3n3cnnc13)C2,–,–,–,–
CC1CCC/C(=C\c2ccc(O)cc2)C1=O (configuration not stated),–,92,–,–
O=C(c1ccc(S(=O)(=O)N2CCOCC2)cc1)N1CCN=C1SCc1cccnc1,–,99,–,–
O=C1c2c(O)cc(O)cc2O[C@@]12c1c(cc(O)c3c1O[C@H](c1ccc(O)cc1)[C@@H](O)C3)O[C@@H]2c1ccc(O)cc1,–,99,–,–
CCN(C(=O)Cn1ccc(C(F)(F)F)n1)c1c(N)n(Cc2ccccc2)c(=O)[nH]c1=O,·,·,–,·
COc1ccnc(N=CNOCc2ccc(C)cc2)c1C#N,–,–,–,–
O=C(c1ccc2c3n(nc2c1)-c1ccccc1CO3)N1CCOCC1,–,–,–,–
COc1cc(C(=O)NCCc2nc3ccccc3n2C)cc(OC)c1OC,95,–,–,–
O=C(c1cc(COc2cccc(C(F)(F)F)c2)on1)N1CCc2ccccc2C1,–,–,–,–
O=C(N/N=C/c1ccccc1)c1n[nH]c2c1CCCC2,–,–,–,–
CC1(c2ccccc2)NC(=S)N2C1NC(=S)N2c1ccccc1 (configuration not stated),–,–,–,–
Cc1ccc2nc3c(c(Nc4ccccc4)c2c1)CCC3,–,97,–,–
Cc1nn(-c2ccccc2)c2[nH]c(=O)c(CNc3ccc(N4CCOCC4)cc3)cc12,–,97,·,–
CC(C)c1ccc(SCc2noc(C(=O)NCC3CCCO3)c2C(=O)O)cc1 (configuration not stated),–,97,–,–
COc1ccccc1OC(=O)CCN1c2ccccc2Sc2ccccc21,–,88,–,–
Nc1nc(SCc2ccc(Cl)cc2Cl)nc2nc3c(cc12)CCCC3,–,90,–,–
O=C1C(=O)N2C(=C1C(=O)N1CCCCCC1)c1ccccc1CC21CCCC1,–,–,–,–
Cc1ccc(SC(CC(=O)c2ccc(C)cc2)C(=O)O)cc1 (configuration not stated),–,99.1,·,–
Cc1csc(SCCn2c(N3CCN(c4ccccc4)CC3)nc3c2c(=O)[nH]c(=O)n3C)n1,–,98.5,–,–
COc1cc(CNc2ccc3c(c2)OCCO3)ccc1OCC(N)=O,–,99.5,·,–
Nn1c(SCc2cccc3ccccc23)nnc1-c1ccco1,–,99,–,–
COc1ccc(CNC(=O)[C@@H](NC(=O)C2CCN(S(=O)(=O)c3ccc(C)cc3)CC2)C(C)C)cc1OC,–,–,–,–
COc1ccccc1OCc1cc(-c2ccccc2)no1,–,–,–,–
O=C1CSC(=S)N1/N=C/c1cc(Br)ccc1O,–,98,–,–
SMILES,HIF act,ALR inh,SUMO Mot1 rescue,AI-2 QS mod
O=C(O)c1ccc(Sc2nnc(-c3cccc(Br)c3)o2)c([N+](=O)[O-])c1,–,99,–,–
CCOC(=O)c1ccc(NC(=O)CSc2nc3c(c(=O)n2C)SC(C)C3)cc1 (configuration not stated),–,99.6,–,–
COc1ccc(-c2nc(CS(=O)(=O)CC(=O)NCc3ccccc3Br)c(C)o2)cc1,–,98,–,–
COc1ccc(CCNC(=O)COC(=O)C2CC2)cc1OC,·,–,–,·
Cc1c(NC(=O)C(C)OC(=O)c2cc(Cl)ccc2O)c(=O)n(-c2ccccc2)n1C (configuration not stated),–,–,–,–
COc1cc(CCC(=O)N2CCN(S(=O)(=O)c3ccc(C)cc3)CC2)cc(OC)c1OC,·,·,–,·
CC(=O)Nc1ccc2c(c1)C(C)(C)C(C)N2C (configuration not stated),–,99,–,–
Nc1ccc2nc(C3CCCCC3)[nH]c2c1,–,99,–,–
Nc1cc(=O)[nH]c(SCC(=O)NC2CCCCCCC2)n1,·,–,–,·
O=C(CNC(=O)c1ccccc1)NCC(=O)OCC(=O)c1ccc([N+](=O)[O-])cc1,–,97,–,–
Cc1ccc(CSCCNC(=O)CSCc2ccc([N+](=O)[O-])cc2)cc1,–,–,–,·
CCCOc1ccccc1N1C(=O)CC(N(O)c2ccccc2)C1=O (configuration not stated),–,97,–,–
O=C(CN1C(=O)NC2(CCCc3ccccc32)C1=O)Nc1cc(F)ccc1F (configuration not stated),–,·,–,–
Oc1ccc(/C=N/NC(=S)N2CCOCC2)cc1,–,99,–,–
COC(=O)CCC(=O)NNC(=O)C1CC1(c1ccccc1)c1ccccc1 (configuration not stated),–,–,–,–
Cc1ccc(NC(NC(=O)c2ccccc2[N+](=O)[O-])C(Cl)(Cl)Cl)cc1 (configuration not stated),–,99,–,–
COc1cccc(/C=N/NC(=O)CSCC(=O)Nc2ccccc2)c1O,17,91,–,–
COc1cccc(/C=N\NC(=O)Cn2nnc3ccccc32)c1O,16,–,–,–
Cc1ccc(S(=O)(=O)/N=C(\Sc2ccccc2)c2ccccc2)cc1,–,98,–,–
COc1ccc(N(C)C(=O)c2ccc(NC(=O)CCS(=O)(=O)c3cccs3)cc2)cc1,–,–,–,–
CC(=O)C1=C(O)C(=O)N(c2ccc(O)cc2)C1c1cccc(F)c1 (configuration not stated),–,82,–,–
O=C(NC1CCN(Cc2ccccc2)CC1)c1cccc(S(=O)(=O)Nc2ccc(SC(F)F)cc2)c1,·,99,–,·
COc1cc(CC(=O)OCC(=O)N(C)C2CCCCC2)cc(OC)c1OC,·,–,–,·
CCN=c1scc(C)n1/N=C/c1ccc(O)c(O)c1O,–,99.2,–,–
COc1ccc(NC(=O)c2cc3ccccn3n2)cc1,–,–,–,–
SMILES,HIF act,ALR inh,SUMO Mot1 rescue,AI-2 QS mod
O=C(O)c1ccc(N/N=C/c2ccc(-c3ccccc3)cc2)cc1,–,·,·,–
COc1ccc(-n2ccnc(SCC(=O)NCc3ccc(C)cc3)c2=O)cc1Cl,–,98,–,–
CCC(=O)NC(c1cc(Cl)c2ccccc2c1O)C(C)C (configuration not stated),·,95,–,·
Cc1ccc(C(=O)Nc2ccc(N3CCCC3)cc2)c(C)c1,–,–,–,–
S=c1[nH]c2cc(Cl)ccc2s1,–,98,–,-78
CC(OC(=O)c1ccc(NC(=O)CC#N)cc1)C(=O)Nc1ccc2c(c1)OCCO2 (configuration not stated),–,97.3,–,–
COc1ccc(S(=O)(=O)/N=C2/NC(=O)/C(=C/c3ccco3)S2)cc1,–,99,–,–
COc1ccc(NC(=O)Cn2cnc3ccccc3c2=O)cc1OC,–,–,–,-76.3
CC(CSc1nc2ccccc2s1)Cn1c(N2CCCC2)nc2c1c(=O)[nH]c(=O)n2C (configuration not stated),–,98.5,–,–
Cc1ccc(CN2CC(C(=O)N3CCN(S(=O)(=O)c4cccc(F)c4)CC3)CC2=O)cc1 (configuration not stated),–,–,–,–
CC(=O)C1=C(O)C(=O)N(c2ccc(Br)cc2)C1c1cccc(F)c1 (configuration not stated),–,·,–,–
O=C(CSc1nccc(=O)[nH]1)N1CCN(c2ccccc2)CC1,–,92,–,–

# Compound activity as filed in PubChem.
